Each structure is given as a SMILES string. Values without a mark were called inactive. No rule for the calls is given here.

The test deals with Rolipram. The experiment in a line: selectivity profile over receptors, transporters, CYPs – biochemical, Ricerca HitProfilingScreen, CYP450, set 2, selectivity assay for GPR7 antagonist project, profiling panel (AID 540345). To be noted: Ricerca radioligand binding/CYP panel, at 10 µM, active compounds read high.

What is called inhibition is the relative decrease from the control value, in per cent. In the case of `COc1ccc(Oc2c(Cl)cnn(C3c4ccccc4-c4ccccc43)c2=O)cc1`, the inhibition was 5%.

Values taken from PubChem BioAssay AID540345 (The Scripps Research Institute Molecular Screening Center, 2011).
